Laboratory results reported in PubChem BioAssay (NCI).
The panel holds about 79,000 compounds, 15% with a hit somewhere; the sample as a whole holds those more often. The source made the active and inactive calls. Rule as the data show it: active = growth inhibition above about 70%; inactive = the rest.

Legend:
[1] = NCI Yeast Anticancer Drug Screen. Data for the rad50 strain (AID 155);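 also: 0% = growth of vehicle-only cultures of the same strain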; settings: S. cerevisiae rad50 strain growth inhibition; at 50.0 µM; active compounds read high
In short: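 Relative growth inhibition (compound vs vehicle) was measured in yeast with a defined repair-gene alteration.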

[2] = NCI Yeast Anticancer Drug Screen. Data for the mec2-1 strain (AID 157); settings: S. cerevisiae mec2-1 strain, at 50.0 µM, active compounds read high
In short: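 Yeast mec2-1 mutant treated with compound. Readout: growth inhibition vs vehicle controls.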

[3] = NCI Yeast Anticancer Drug Screen. Data for the sgs1 mgt1 strain (AID 161);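 also: 0% = growth of cultures given vehicle only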; settings: S. cerevisiae sgs1 mgt1 strain, at 50.0 µM, active compounds read high
In short: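 Genetically altered yeast, compound exposure, growth inhibition relative to vehicle.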

[4] = NCI Yeast Anticancer Drug Screen. Data for the cln2 rad14 strain (AID 165);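 also: 0% = growth equal to vehicle treated cultures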; settings: S. cerevisiae cln2 rad14 strain, at 50.0 µM, active compounds read high
In short: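 cln2 rad14 yeast strain; compound exposure; growth inhibition read vs vehicle controls.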

[5] = NCI Yeast Anticancer Drug Screen. Data for the bub3 strain (AID 167); settings: S. cerevisiae bub3 mutant strain, at 50.0 µM, active compounds read high
In short: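 Screening used yeast with an engineered genetic alteration affecting cell cycle control. Compound-exposed cultures were compared with vehicle cultures, and reduced growth was taken as inhibition.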

[6] = NCI Yeast Anticancer Drug Screen. Data for the mlh1 rad18 strain (AID 175); settings: S. cerevisiae mlh1 rad18 strain growth inhibition; at 50.0 µM; active compounds read high
In short: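 Yeast w/ defined DNA-repair lesions; compound exposure; growth vs vehicle controls → % inhibition.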

Measured: growth inhibition

Cc1ccc2[nH]c(=S)n(-c3cccc(C(F)(F)F)c3)c(=O)c2c1
inactive: [1] 17.8% | [2] 6.35% | [3] 21.4% | [4] 20.7% | [5] 22.6% | [6] 16.5%

CC(C)c1cc2c(c(O)c1O)[C@@]1(C(=O)O)CCCC(C)(C)[C@@H]1CC2
active: [1] 91.8% | [2] 93.5% | [3] 93.3% | [4] 92% | [5] 92.3% | [6] 92.3%

O=C1NC(=O)C(F)(n2cc(F)c(=O)[nH]c2=O)C(O)N1 (stereo not given)
inactive: [1] -47.8% | [2] -31.3% | [3] -10.2% | [4] -40% | [5] -13.4% | [6] -54.9%

O=S(=O)(O)c1ccc(Cl)cc1
inactive: [1] -0.45% | [2] -3.2% | [3] -1.15% | [4] 23.1% | [5] 0.3% | [6] 9.1%

O=C(Nc1cccc(Cl)c1)Oc1ccc(S(=O)(=O)F)cc1Cl
active: [1] 92.3% | [2] 94.7% | [3] 95.7% | [4] 91.2% | [5] 90.9% | [6] 94.8%

CC(=O)OC(c1ccccc1Cl)C(Cl)(Cl)Cl (stereo not given)
inactive: [1] -16.9% | [2] -9.35% | [3] -4.65% | [4] -39.9% | [5] -14.2% | [6] -5.55%

C=C[CH2][Sn]([CH2]C=C)([CH2]CCC)[CH2]CCC
active: [1] 99.4% | [2] 99.5% | [3] 99.6% | [4] 99.2% | [5] 99.5% | [6] 99.4%

CC(C)[C@@H]1ON1C(C)c1ccccc1 (stereo not given in full)
inactive: [1] 21.3% | [2] -10.1% | [3] 25.8% | [4] 11.6% | [5] 27.4% | [6] 16%

CSc1nc2cc(Cl)ccc2c2c1C=NCCN2
inactive: [1] 28.6% | [2] 19.2% | [3] 13.7% | [4] -43.4% | [5] -24.1% | [6] 4.05%

CC(Cl)CNC1CCCCC1 (stereo not given)
inactive: [1] 6% | [2] -3.5% | [3] -8.95% | [4] -10.6% | [5] -0.95% | [6] -0.9%

CCCCOCN(CCc1ccccc1)COCCCC
inactive: [1] 15.7% | [2] 5.8% | [3] 24.2% | [4] 19.2% | [5] 10.2% | [6] 25.6%

NNC(=O)NNC(=O)NN
inactive: [1] -5.95% | [2] -3.1% | [3] -12.3% | [4] 1.65% | [5] -8.25% | [6] 9.9%

CCC1(CCC(C)C)C(=O)NC(=O)N(c2ccccc2)C1=O (stereo not given)
inactive: [1] 1.2% | [2] -1.5% | [3] -4.5% | [4] 7.2% | [5] 8.3% | [6] -9.25%

COP(=O)(Cc1ccc(/C=C/C#N)o1)OC
inactive: [1] -12.2% | [2] -3.1% | [3] -38.8% | [4] -22.1% | [5] 18.2% | [6] -10.2%

OC12CCC[N+]1(Cc1ccccc1)CCC2 (stereo not given)
inactive: [1] 9.25% | [2] -9.75% | [3] -7.9% | [4] 2.85% | [5] -0.55% | [6] -18.1%

COCC1OC2OC3C(COC)OC(OC4C(COC)OC(OC5C(COC)OC(OC6C(COC)OC(OC7C(COC)OC(OC8C(COC)OC(OC1C(O)C2O)C(O)C8O)C(O)C7O)C(O)C6O)C(O)C5O)C(O)C4O)C(O)C3O (stereo not given) (tested in a mixture with another compound)
inactive: [1] 13.2% | [2] -13.6% | [3] -4.6% | [4] 20.1% | [5] -18.8% | [6] -64.7%

CC(=O)c1cccc(S(=O)(=O)F)c1
inactive: [1] -9.7% | [2] -11.3% | [3] -3.25% | [4] 13% | [5] -14.9% | [6] -11.8%

O=NNc1cncc(Cl)n1
inactive: [1] -11.2% | [2] -3.5% | [3] -5.35% | [4] -17.9% | [5] -0.4% | [6] -6.05%

O=C(c1ccccc1)N1CC(Cl)CN(C(=O)c2ccccc2)CC(Cl)C1 (stereo not given)
inactive: [1] 21.4% | [2] 26% | [3] 37.8% | [4] 14.8% | [5] 16.3% | [6] 25.6%

[Se]=P(c1ccccc1)(N1CC1)N1CC1
inactive: [1] 33.2% | [2] 10.2% | [3] 11.8% | [4] 3.55% | [5] -1.3% | [6] 6.85%

CCOC(=N)N1[C@H](C)[C@@H]1C
inactive: [1] 43.1% | [2] -42.2% | [3] -42.1% | [4] -19% | [5] -43.1% | [6] -6.95%

C/C(CCl)=N/NC1=NC(C)(CCC2(C)N=C(N/N=C(/C)CCl)SP2(=O)NC23CC4CC(CC(C4)C2)C3)P(=O)(NC23CC4CC(CC(C4)C2)C3)S1 (stereo not given)
inactive: [1] -9.25% | [2] 1.15% | [3] 16.8% | [4] -21.8% | [5] -19.5% | [6] -28.8%

Cc1cc([N+](=O)[O-])c(N)c([N+](=O)[O-])c1
inactive: [1] -1.55% | [2] -11.1% | [3] -9.8% | [4] 3.6% | [5] -10.8% | [6] -4.75%

CCOC(=O)c1ccccc1C(=O)OCC
inactive: [1] 6.25% | [2] -2.65% | [3] -9.6% | [4] 6.1% | [5] -0.05% | [6] 10.9%

NP(=O)(OCCC(OCc1ccccc1)OCc1ccccc1)N(CCCl)CCCl (stereo not given)
inactive: [1] 54.6% | [2] 9.1% | [3] 54.6% | [4] 48.5% | [5] 6.2% | [6] 31.8%

CN(C)/N=C(\N)c1nnn(C)n1
inactive: [1] -4.45% | [2] -14.2% | [3] -15.2% | [4] -32.8% | [5] -11.2% | [6] -0.3%

CCCCOC(=O)c1ccccc1C(=O)O.[Mn]
inactive: [1] -38.7% | [2] -11.8% | [3] -6.15% | [4] -12.6% | [5] -29.6% | [6] -3.3%

CNN(C)P(=O)(Oc1ccccc1)N(C)NC
inactive: [1] 5.5% | [2] -7.3% | [3] -9.15% | [4] 7.9% | [5] -2.1% | [6] -5.15%

O=C(N/N=C/c1cc(Cl)cc(Cl)c1[O-])c1ccccc1O.O=C(N/N=C/c1cc(Cl)cc(Cl)c1[O-])c1ccccc1O.[Cu+2]
inactive: [1] -6.05% | [2] -16.2% | [3] -17.8% | [4] -38.2% | [5] -12.7% | [6] 12.3%

COCC(=O)CP(=O)(OC)OC
inactive: [1] -20.6% | [2] -19.6% | [3] -11.6% | [4] 18.6% | [5] -14.7% | [6] 1.35%

O=C1C=CC2(C=C1)CCN=c1c(O)c3c(c(O)c12)=NC=N3
inactive: [1] 15.5% | [2] 7.55% | [3] 8.5% | [4] 29.2% | [5] 11.9% | [6] -4.5%

CCC(C)OC(=O)Nc1cccc(OC(=O)NC)c1 (stereo not given)
inactive: [1] 4.75% | [2] -22.6% | [3] -2.1% | [4] -2.15% | [5] -1.6% | [6] -0.3%

COC(=O)[C@H]1[C@H]2CCOC1(c1cc(OC)c(OC)c(OC)c1)c1cc3c(cc1[C@H]2O)OCO3
inactive: [1] -5.55% | [2] -63% | [3] -21.6% | [4] -14.3% | [5] -38% | [6] -0.6%

Cc1ccc(P(=S)(c2ccccc2)c2ccccc2)c2ccccc12
inactive: [1] 9.9% | [2] 0.45% | [3] -1.5% | [4] 10.6% | [5] 20% | [6] -4.25%

N.N.N.N.O=C([O-])CCl.O=C([O-])CCl.[Co+3].[O-][Cl+3]([O-])([O-])[O-]
inactive: [1] -32.1% | [2] -0.45% | [3] -30.4% | [4] 26.7% | [5] -6.5% | [6] -17.5%

O=[N+]([O-])c1cc2n[nH]nc2c2nonc12
inactive: [1] 1.45% | [2] 11.3% | [3] 11.4% | [4] -2.05% | [5] 27.1% | [6] 5.7%

COC12CC3C4=CCOC5CC(=O)N6c7ccccc7C1(CCN2C4)C6C53 (stereo not given)
inactive: [1] 5.3% | [2] -23.8% | [3] 13.3% | [4] 16.9% | [5] 15.2% | [6] 15.4%

NC(=O)c1c[se]c(C2OC(CO)C(O)C2O)n1 (stereo not given)
inactive: [1] -13.1% | [2] -8.75% | [3] -9.75% | [4] -3.25% | [5] -14.8% | [6] -9.95%

O=c1sc2ccccc2n1CC1CS1 (stereo not given)
inactive: [1] 22.4% | [2] -10.1% | [3] -8.75% | [4] 5.25% | [5] -27.1% | [6] -0.25%

O=C(O)CCC(=O)CCl
inactive: [1] 7% | [2] 1.35% | [3] 1.2% | [4] -12.6% | [5] 0.9% | [6] 1%
